In PubChem BioAssay (Tox21):
“And” between values parts separate entries of the source, which are not always exact repeats. Equal values may be shown once. Records with an inconclusive call do not appear. Where a call stands in place of a potency, no number is given. A structure can be active in one record and inactive in another. The source made the active and inactive calls. Unless noted, calls come from the whole dose curve.

target: Androgen receptor (Homo sapiens) (UniProt P10275); experiment: qHTS assay to identify small molecule agonists of the androgen receptor (AR) signaling pathway in the presence of an antagonist (AID 1259381); conditions: MDA-kb2 MMTV-luciferase, AR agonist + nilutamide, 16 h; series mostly up to 92.4 µM; activation: at the top concentration; note: nearly all actives have a fitted effect of over 15% in size
How it was run: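 AR antagonist background: nilutamide 3.0uM final. Cell line: MDA-kb2, MMTV-driven luciferase, responsive to both AR and GR. Exposure 16hr, 37C, no CO2; ONE-Glo luminescence.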

Androgen receptor (Homo sapiens), sequence (P10275 whole entry, looked up): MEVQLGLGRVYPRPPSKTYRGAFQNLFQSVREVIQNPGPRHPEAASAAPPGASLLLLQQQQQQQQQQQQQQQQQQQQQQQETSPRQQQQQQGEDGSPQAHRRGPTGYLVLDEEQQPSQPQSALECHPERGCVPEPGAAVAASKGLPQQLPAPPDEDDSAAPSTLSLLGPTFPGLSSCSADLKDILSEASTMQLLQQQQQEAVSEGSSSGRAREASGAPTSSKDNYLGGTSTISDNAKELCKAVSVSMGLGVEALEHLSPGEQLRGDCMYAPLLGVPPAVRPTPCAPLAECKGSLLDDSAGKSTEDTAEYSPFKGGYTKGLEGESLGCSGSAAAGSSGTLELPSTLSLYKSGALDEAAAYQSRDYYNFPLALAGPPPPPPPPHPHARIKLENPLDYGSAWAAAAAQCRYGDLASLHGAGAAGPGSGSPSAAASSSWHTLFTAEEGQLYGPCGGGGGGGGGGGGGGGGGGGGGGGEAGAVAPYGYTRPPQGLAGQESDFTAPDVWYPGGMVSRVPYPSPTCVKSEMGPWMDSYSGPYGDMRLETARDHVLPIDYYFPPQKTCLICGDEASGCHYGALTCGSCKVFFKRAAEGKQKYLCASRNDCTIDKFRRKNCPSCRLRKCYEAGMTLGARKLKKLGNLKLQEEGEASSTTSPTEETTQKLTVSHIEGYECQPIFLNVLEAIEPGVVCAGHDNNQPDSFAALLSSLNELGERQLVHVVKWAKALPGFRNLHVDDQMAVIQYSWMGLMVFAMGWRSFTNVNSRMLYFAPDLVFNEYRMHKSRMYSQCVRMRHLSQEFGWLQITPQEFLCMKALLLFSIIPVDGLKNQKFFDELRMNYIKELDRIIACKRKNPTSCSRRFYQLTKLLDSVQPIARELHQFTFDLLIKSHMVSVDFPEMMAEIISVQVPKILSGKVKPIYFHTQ

Row | Structure (SMILES) | outcome
1 | O=[N+]([O-])c1ccc(Cl)c([N+](=O)[O-])c1 | inactive
2 | CC(C)=CC1C(C(=O)OCN2C(=O)C3=C(CCCC3)C2=O)C1(C)C (centres undefined) | inactive
3 | COP(=S)(OC)Oc1ccc(S(=O)(=O)N(C)C)cc1 | inactive
4 | CCC(=O)Nc1ccc(Cl)c(Cl)c1 | inactive
5 | CCC1(c2ccc(N)cc2)CCC(=O)NC1=O (centres undefined) | inactive
6 | O=C(O)c1nn(Cc2ccc(Cl)cc2Cl)c2ccccc12 | inactive
7 | CC(C)(c1ccc(OCC2CO2)cc1)c1ccc(OCC2CO2)cc1 (centres undefined) | inactive

system: not listed separately; experiment: qHTS assay to identify small molecule antagonists of the estrogen receptor beta (ER-beta) signaling pathway - cell viability counter screen (AID 1259382; active = well fitted cell-killing curve with a large enough effect in the repeat runs; note: nearly all actives have a fitted effect of over 55% in size; note: potency is the fitted concentration of half-maximal effect;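 for activity change, negative = cytotoxicity: HEK293T cells carrying ER-beta-UAS-bla reporter stimulated with estradiol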); conditions: ER-beta-UAS-bla HEK293T viability, CellTiter-Glo luminescence, 16 h; series mostly up to 92.4 µM; activity change, negative = cytotoxicity: at the top concentration
How it was run: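 HEK293T ER-beta-UAS-bla, 2% charcoal-stripped FBS; compounds + 1nM E2 16 hr 37C; CellTiter-Glo luminescence, 30 min RT.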

Row | Structure (SMILES) | activity change, negative = cytotoxicity | Potency
8 | Nc1ccc([N+](=O)[O-])cc1N | -10.2% (inactive) | –
9 | N#CCCCCC#N | – | inactive
10 | C[N+](C)(C)CC(=O)O | – | inactive
11 | O=S(=O)(O)C(F)(F)C(F)(F)C(F)(F)C(F)(F)C(F)(F)C(F)(F)C(F)(F)C(F)(F)F | – | 46.2 µM (active) and inactive
12 | CC(C)(C#N)N=NC(C)(C)C#N | – | inactive
13 | Cl | – | inactive
14 | O=[N+]([O-])c1ccc(Cl)c([N+](=O)[O-])c1 | – | 27.7 µM (active) and 27.3 µM (active)
15 | Clc1ccc(C(Cl)(Cl)Cl)cc1 | – | inactive
16 | CC(C)=CC1C(C(=O)OCN2C(=O)C3=C(CCCC3)C2=O)C1(C)C (centres undefined) | – | inactive
17 | C[N+](C)(C)C | – | inactive
18 | CCCCOCC1CO1 (centres undefined) | – | inactive
19 | ClCC(Cl)CCl | – | inactive
20 | CCCCOCCOC(C)=O | – | inactive
21 | NN=C(N)N | – | inactive
22 | COP(=S)(OC)Oc1ccc(S(=O)(=O)N(C)C)cc1 | – | inactive
23 | CCC(=O)Nc1ccc(Cl)c(Cl)c1 | – | inactive
24 | CCC[CH2][Sn]([Cl])([CH2]CCC)[CH2]CCC | – | 1.73 µM (active) and 1.93 µM (active)
25 | [Cl-].[Cl-].[Cl-].[Fe+3] | – | inactive

Row | Structure (SMILES) | activity change, negative = cytotoxicity | Potency
26 | ClC(Cl)=C(Cl)C(Cl)=C(Cl)Cl | – | inactive
27 | CCCCC(C#N)(Cn1cncn1)c1ccc(Cl)cc1 (centres undefined) | – | inactive
28 | CCOP(=S)(OCC)SCSC(C)(C)C | – | inactive
29 | C[N+](C)(C)CC(=O)[O-] | – | inactive
30 | O=NN(c1ccccc1)c1ccccc1 | – | inactive
31 | O=C1Nc2ccc(Cl)cc2C(c2ccccc2)=NC1O (centres undefined) | – | inactive
32 | CCOP(=S)(OCC)SCn1c(=O)oc2cc(Cl)ccc21 | – | inactive
33 | CC1CC(=O)O1 (centres undefined) | – | inactive
34 | CNC(=S)S | – | inactive
35 | C[C@]12CC[C@H]3[C@@H](CCC4=CC(=O)CC[C@@H]43)[C@@H]1CC[C@@H]2O | – | inactive
36 | c1ccc(C2CO2)cc1 (centres undefined) | – | inactive
37 | CCC1(c2ccc(N)cc2)CCC(=O)NC1=O (centres undefined) | – | inactive
38 | CC(C)(c1ccccc1)c1ccc(O)c(C(C)(C)c2ccccc2)c1 | – | 24.1 µM (active) and 30.6 µM (active)
39 | CCOP(=O)(O)OCC (tested in a mixture with another compound) | – | inactive and 30.4 µM (active)
40 | CC(C)(c1ccc(OCC2CO2)cc1)c1ccc(OCC2CO2)cc1 (centres undefined) | – | 43.8 µM (active) and inactive
41 | C[C@]12CCC(=O)C=C1CC[C@@H]1[C@@H]2CC[C@@]2(C)[C@H]1CC[C@]2(C)O | – | inactive
42 | O=C1C(Cl)=C(Cl)C(=O)c2ccccc21 | – | 19.4 µM (active) and 30.6 µM (active)

target: Estrogen receptor (Homo sapiens) (UniProt P03372); experiment: qHTS assay to identify small molecule agonists of the estrogen receptor alpha (ER-alpha) signaling pathway in the presence of an antagonist (AID 1259383); conditions: VM7Luc4E2 cells, ERE-luciferase, +ICI-182,780, 22 h; series mostly up to 92.4 µM; activation: at the top concentration; note: nearly all actives have a fitted effect of over 15% in size; note: potency is the fitted concentration of half-maximal effect; for activation: top concentration of the series differs between compounds
How it was run: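 ER-alpha agonism measured under antagonist challenge: 10.0nM ICI-182,780 (final) plus compound, 15 concentrations, 22hr, VM7Luc4E2 ERE-luciferase cells. Read by luminescence.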

Estrogen receptor (Homo sapiens), sequence (P03372 whole entry, looked up): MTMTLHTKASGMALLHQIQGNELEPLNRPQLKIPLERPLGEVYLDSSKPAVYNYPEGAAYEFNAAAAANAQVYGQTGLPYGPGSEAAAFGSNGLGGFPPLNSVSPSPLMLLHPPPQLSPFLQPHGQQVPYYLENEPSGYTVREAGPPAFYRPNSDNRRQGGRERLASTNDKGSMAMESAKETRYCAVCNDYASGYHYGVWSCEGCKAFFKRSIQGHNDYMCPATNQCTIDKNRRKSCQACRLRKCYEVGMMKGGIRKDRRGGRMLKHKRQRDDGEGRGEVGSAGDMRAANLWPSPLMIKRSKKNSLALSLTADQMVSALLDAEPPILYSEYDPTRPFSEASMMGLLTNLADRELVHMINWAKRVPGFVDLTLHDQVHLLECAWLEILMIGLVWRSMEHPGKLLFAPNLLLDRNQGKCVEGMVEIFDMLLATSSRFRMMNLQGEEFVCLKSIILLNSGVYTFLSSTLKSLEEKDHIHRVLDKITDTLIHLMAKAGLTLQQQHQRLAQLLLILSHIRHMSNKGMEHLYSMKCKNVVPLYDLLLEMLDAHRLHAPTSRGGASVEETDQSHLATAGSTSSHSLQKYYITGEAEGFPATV

Row | Structure (SMILES) | Potency
43 | C[N+](C)(C)CC(=O)O | inactive
44 | CC(C)(C#N)N=NC(C)(C)C#N | inactive
45 | O=[N+]([O-])c1ccc(Cl)c([N+](=O)[O-])c1 | inactive
46 | Clc1ccc(C(Cl)(Cl)Cl)cc1 | inactive
47 | C[N+](C)(C)C | inactive
48 | CCCCOCC1CO1 (centres undefined) | inactive
49 | CCCCOCCOC(C)=O | inactive
50 | COP(=S)(OC)Oc1ccc(S(=O)(=O)N(C)C)cc1 | inactive
51 | CCC[CH2][Sn]([Cl])([CH2]CCC)[CH2]CCC | inactive
52 | ClC(Cl)=C(Cl)C(Cl)=C(Cl)Cl | inactive
53 | CCCCC(C#N)(Cn1cncn1)c1ccc(Cl)cc1 (centres undefined) | inactive
54 | CCOP(=S)(OCC)SCSC(C)(C)C | inactive
55 | C[N+](C)(C)CC(=O)[O-] | inactive
56 | O=NN(c1ccccc1)c1ccccc1 | inactive
57 | CCOP(=S)(OCC)SCn1c(=O)oc2cc(Cl)ccc21 | inactive
58 | CNC(=S)S | inactive
59 | C[C@]12CC[C@H]3[C@@H](CCC4=CC(=O)CC[C@@H]43)[C@@H]1CC[C@@H]2O | 1.21 µM (active) and 6.68 µM (active)
60 | CCC1(c2ccc(N)cc2)CCC(=O)NC1=O (centres undefined) | inactive
61 | CC(C)(c1ccccc1)c1ccc(O)c(C(C)(C)c2ccccc2)c1 | inactive
62 | CC[n+]1c(-c2ccccc2)c2cc(N)ccc2c2ccc(N)cc21 | inactive
63 | O=C(O)c1nn(Cc2ccc(Cl)cc2Cl)c2ccccc12 | inactive
64 | CC(C)(c1ccc(OCC2CO2)cc1)c1ccc(OCC2CO2)cc1 (centres undefined) | inactive
65 | C[C@]12CCC(=O)C=C1CC[C@@H]1[C@@H]2CC[C@@]2(C)[C@H]1CC[C@]2(C)O | 11.3 µM (active) and 10.6 µM (active)
66 | O=C1C(Cl)=C(Cl)C(=O)c2ccccc21 | inactive

system: not listed separately; experiment: qHTS assay to identify small molecule agonists or antagonists of the thyroid stimulating hormone receptor (TSHR) signaling pathway - wild type cell line counter screen (AID 1259384); conditions: HEK293 wild type, cAMP HTRF counter-screen; series mostly up to 92.4 µM; cAMP activity change: at the top concentration
How it was run: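 Counter screen in untransfected Hek293: compounds (15-point titration, triplicate) plus phosphodiesterase inhibitor Ro20-1724 added after 18 h plating; 30 min RT. Intracellular cAMP via competitive d2/cryptate immunoassay, 1 h incubation.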

Row | Structure (SMILES) | cAMP activity change | Potency
67 | Nc1ccc([N+](=O)[O-])cc1N | -15.9% (inactive) | –
68 | O=S(=O)(O)C(F)(F)C(F)(F)C(F)(F)C(F)(F)C(F)(F)C(F)(F)C(F)(F)C(F)(F)F | – | inactive
69 | CC(C)(C#N)N=NC(C)(C)C#N | – | inactive
70 | O=[N+]([O-])c1ccc(Cl)c([N+](=O)[O-])c1 | – | inactive
71 | CC(C)=CC1C(C(=O)OCN2C(=O)C3=C(CCCC3)C2=O)C1(C)C (centres undefined) | – | inactive
72 | C[N+](C)(C)C | – | inactive
73 | CCCCOCC1CO1 (centres undefined) | – | inactive
74 | ClCC(Cl)CCl | – | inactive
75 | CCC(=O)Nc1ccc(Cl)c(Cl)c1 | – | inactive
76 | CCC[CH2][Sn]([Cl])([CH2]CCC)[CH2]CCC | 10% (inactive) | –
77 | CCCCC(C#N)(Cn1cncn1)c1ccc(Cl)cc1 (centres undefined) | – | inactive
78 | CCOP(=S)(OCC)SCn1c(=O)oc2cc(Cl)ccc21 | – | inactive
79 | CNC(=S)S | – | inactive
